Assay outcomes: PubChem, several laboratories
PERK inh: human PERK inhibition, primary cell-based screen. CHO PERK-DD fusion, SEAP luminescence translation reporter. 220,000 tested, 0.17% active. inhibition, % at 5.6 µM. Q9NZJ5;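 active means inhibition above the mean inhibition of all tested compounds plus 3 SD, set separately per screening campaign, cut at about 2.9% in these data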;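 further: PERK kinase domain activated by AP20187 dimerizer at 100 nM; 0% = DMSO with dimerizer and 100% = rapamycin at 8.4 µM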
eIF4E 4G PPI: eIF4E/eIF4G interaction inhibition in translation initiation. P63073+Q04637. 220,000 tested, 0.37% active. TR-FRET eIF4E-eIF4GI(517-606) binding, 2 h. inhibition, % at 21.7 µM;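 active means inhibition above about 30%, limit read from the data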;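 further: 0% = full FRET control wells and 100% = background wells lacking eIF4GI fragment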
PGE2 EP2 inh: blocks the human prostaglandin E2 receptor EP2; 260,000 tested, 0.52% active; C6 glioma cells expressing human EP2, cAMP TR-FRET; cells stimulated with saturating PGE2; AID 1422; inhibition, % at 25 µM;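 active means percent inhibition above 40 after rounding to a whole number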;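 further: rat C6 glioma host cells with rolipram phosphodiesterase inhibitor present; the protocol text gives 20 µM as final concentration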
EP2 modulator: modulates human prostaglandin E2 receptor EP2 signaling; EP2-expressing cells, cAMP HTRF FRET, PGE2 co-stimulation; 260,000 tested, 0.83% active; induction, % at 25 µM; AID 940;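 active means compounds whose cAMP rise, as percent of the full-agonist control response, exceeds 60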;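 further: rat C6 glioma line stably carrying human EP2 under a CMV promoter; the protocol text gives 20 µM as final concentration; 100% = response of wells given 1 µM PGE2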
* = called active by the depositor; . = no result given; [ ] = remark or other dose. Only some compounds are listed: those with a hit (about 1.8% of all), similar ones and a draw of the others.

SMILES	PERK inh	eIF4E 4G PPI	PGE2 EP2 inh	EP2 modulator
Cc1ccc(NN2C(=O)C=CC2=O)cc1	0	1	5	13
C[C@@]1(CO)[C@H](O)CC[C@]2(C)[C@@H]1CC[C@H]1C[C@H]3C[C@]12CC[C@@]3(O)COC(=O)CN	.	.	52*	-3
Cc1ccccc1C(=O)Nc1cccc(C(=O)N/N=C/c2cc(Cl)cc([N+](=O)[O-])c2O)c1	1	36*	3	-37
CCn1ncc(Br)c1C(=O)Nc1cc(C(=O)OC)ccc1C(=O)OC	0	-22	14	32
COc1ccc2c(C)cc3n[nH]c(=S)n3c2c1	1	33*	35	-11
Cn1ccnc1C1(O)CC2CCC(C1)N2C(=O)C1CCCC1 (centres undefined)	.	.	.	-10
CCN(CC)C(=O)c1cc(Cl)ccc1NC(=O)c1ccco1	0	-3	9	-23
Cc1cc2ccccc2c[n+]1CC(O)C[n+]1cc2ccccc2cc1C	.	.	55*	18
CN1N=C(C(C)(C)C)CC1=O	3.4*	-5	8	-4
CC1=NOC(=O)/C1=C\c1ccc(-c2ccccc2Br)o1	1	3	44*	14
O=C(Nc1nnc(-c2ccccc2Cl)o1)c1ccco1	1	-1	8	-4
Cc1ccc2[nH]c(=O)c(C(c3nnnn3C3CCCCC3)N3CCCc4ccccc43)cc2c1 (centres undefined)	.	.	5	26
Cc1ccc(Oc2c(C(N)=O)cc([N+](=O)[O-])cc2[N+](=O)[O-])cc1	1	40*[fluorescence artefact?]	24	-61
COc1cccc(/C=C2\SC(=S)N(CCC(=O)Nc3nc4ccccc4s3)C2=O)c1	.	.	23	-83
O=C(NC1CCCC1)C(c1ccccc1F)N(Cc1ccco1)C(=O)Cc1cccs1 (centres undefined)	.	.	9	5
CC(C)=CCc1c(O)cc2oc3c(CC=C(C)C)c(O)c(O)c(CC=C(C)C)c3c(=O)c2c1O	.	-14	26	13
CS(=O)(=O)N1CN(S(C)(=O)=O)C2NC(=O)NC21 (centres undefined)	.	.	5	-27
Cc1ccc(NC2=C/C(=N/S(=O)(=O)c3cccs3)c3ccccc3C2=O)cc1C	0	4	7	4
CCOCCn1c(CN2CCN(C)CC2)nc2c1c(=O)n(C)c(=O)n2C	.	90*	10	25
O=C(Cc1ncon1)Nc1ccc(F)c(F)c1F	3.6*	-1	15	3
Cc1c(-c2ccccc2)n[nH]c1C(=O)NCc1nc(-c2ccccc2)no1	.	.	32	-92
COC(=O)c1ccc(NC(=O)COc2ccc(S(=O)(=O)N3CCCC3)cc2)cc1	.	.	12	-20
Cc1cc(Cc2cc(C)cc(C(C)(C)C)c2O)c(O)c(Cc2cc(C)cc(C(C)(C)C)c2O)c1	.	.	41*	7
N#CC(C#N)=C1C=CC=CN1/C(=C\c1ccco1)C(=O)c1ccc(Br)cc1	-1	4	49*	-2
Cc1cc(-c2ccc(Cl)cc2)c(C#N)c(N)n1	0	-35	51*	14
SMILES	PERK inh	eIF4E 4G PPI	PGE2 EP2 inh	EP2 modulator
O=C(Nc1nnc(-c2ccco2)s1)c1ccccc1	0	-13	46*	32
CC1CCc2c(sc3nc(C4CC4)nc(SCC(=O)NCc4ccc5c(c4)OCO5)c23)C1 (centres undefined)	.	.	7	12
COc1ccc(NC(=O)COc2cccc(C)c2C)cc1NC(=O)c1ccco1	.	.	7	-24
CCOc1ccc(NC(=O)CSc2nnc(-c3ccncc3)n2Cc2ccco2)cc1	.	.	8	6
O=c1c2ccccc2sn1-c1cc(S(=O)(=O)N2CCOCC2)ccc1N1CCCC1	-1	56*	14	-36
COc1cc(C=O)c(Br)cc1OCC(=O)NCCc1ccccc1	1	3	4	-35
Cc1cc2cc3c(cc2nc1SCC(=O)c1ccccc1F)OCCO3	.	.	19	72*
[Cu].c1ccc2c(c1)-c1nc-2nc2[n-]c(nc3nc(nc4[n-]c(n1)c1ccccc41)-c1ccccc1-3)c1ccccc21	.	.	54*	1
COc1ccc(C(c2nnnn2C(C)C)N2CCN(c3nc4ccccc4s3)CC2)cc1 (centres undefined)	.	.	8	2
CC(C)(Sc1cc(C(C)(C)C)c(O)c(C(C)(C)C)c1)Sc1cc(C(C)(C)C)c(O)c(C(C)(C)C)c1	0	-1	12	-5
Cn1c(CNc2cccc(C(F)(F)F)c2)nnc1SCC(=O)Nc1ccc2c(c1)OCO2	.	.	10	39
CC(C)C(=O)N1CCN(c2ccc(NC(=O)c3ccccc3F)cc2)CC1	.	.	9	15
O=C(CCCC(=O)N/N=C/c1ccccc1C(=O)O)N/N=C/c1ccccc1C(=O)O	3.5*	-4	10	7
Nc1cc(Cl)ccc1Oc1ccccc1	1	-3	6	39
CCCC1C(=O)N(c2ccccc2)C1c1ccccc1 (centres undefined)	0	3	-3	64*
Cc1cc(NC(=O)c2noc3c2CCc2ccccc2-3)n(-c2ccccc2)n1	0	76*[fluorescence artefact?]	11	8
CCc1nc2ccccc2n1CC(=O)NC1(c2ccc(OC)cc2)CCCC1	.	.	8	28
OC[C@@H]1O[C@H](n2cnc3c(/C=C(\O)c4ccccc4)ncnc32)[C@H](O)[C@H]1O	.	.	45*	7
CCOC(=O)C1=C(C)NC(=O)N[C@@H]1c1coc2cc(C)cc(C)c2c1=O	.	.	53*	8
CCOc1ccc2nc3sc(C(N)=O)c(N)c3cc2c1	.	.	4	-33
Cc1ccc(-c2cc(N)n(-c3ccc(F)cc3)n2)cc1	3.4*	-1	11	6
CC1=NOC(=O)/C1=C\c1ccc(-c2cccc(Cl)c2)o1	-1	2	109*	-35
Nc1ccc(N2CCCC2)cc1	.	.	68*	-94
Cc1cc(C)c2c(SCc3ccc(Cl)cc3Cl)nc(N)nc2n1	.	.	47*	-1
CCOC(=O)c1cccc2c1-c1ccccc1/C2=N/O	0	2	19	46
SMILES	PERK inh	eIF4E 4G PPI	PGE2 EP2 inh	EP2 modulator
Cc1ccc(N(CC(=O)NC2CCCCC2)C(=O)c2ccc3c(c2)OCCO3)cc1	.	.	9	-36
CC(=O)Nc1cccc(NC(=O)CN2CCC(O)(c3ccccn3)CC2)c1	.	.	.	-15
CCC(=O)NC1=C(NC(C)c2ccccc2)C(=O)c2ccccc2C1=O (centres undefined)	-1	1	7	-22
CCc1ccccc1NC(=S)N(Cc1ccco1)Cc1cc2cc(OC)ccc2[nH]c1=O	.	.	3	23
CCCOC(=O)C(C)n1cnc2sc(C(=O)Nc3ccccc3)c(C)c2c1=O (centres undefined)	.	.	6	-66
CCC(c1nnnn1C1CCCCC1)N(Cc1ccco1)Cc1cc2c(C)ccc(C)c2[nH]c1=O (centres undefined)	.	.	13	76*
O=C(N/N=C/c1cccc(O)c1)c1cc(-c2ccc3c(c2)OCO3)n[nH]1	0	-3	64*	-77
Cc1ccc2c(C(O)CN3CCC4(CC3)CC(O)c3ccccc3O4)c(C)[nH]c2c1 (centres undefined)	.	.	13	-116
Cc1c(Cl)cccc1NC(=O)CCC(=O)NNC(=O)c1ccccc1Cl	-1	65*	4	9
CCOC(=O)c1nn(-c2ccc(Cl)cc2)c(=O)c(C#N)c1C	.	.	9	-1
O=c1[nH][nH]c(=S)n1C1CCCCC1	1	44*	8	-41
C=CCNC(=O)c1onc(CSc2ccc(Cl)cc2)c1C(=O)O	2	-4	12	-6
